Mtb hypoxia inh: Mtb hypoxia fluorescent reporter inhibition | AID 1159583 | fluorescence inhibition, % (no concentration beside the values) | M. tuberculosis hypoxia-regulated fluorescent reporter, fluorescence | 300,000 tested, 0.1% active; in the data active = fluorescence inhibition mostly above about 23%, no sharp cut-off; inactive = mostly below about 17%
Mtb bLac sens: beta-lactam sensitization of Mtb H37Rv; 330,000 tested, 0.27% active; inhibition, % at 25 µM; M. tuberculosis H37Rv growth with meropenem, percent inhibition; call rule not given here;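 note: growth measured after seven days incubation then overnight dye step; 0% = bacteria only wells and 100% = bacteria with antibiotic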
Sa RN4220 lethal: kills Staphylococcus aureus RN4220 | S. aureus RN4220 growth, OD600, 16 h | inhibition, % (concentration not given with the values) | 330,000 tested, 0.33% active | AID 1259311; in the data active = inhibition above about 85%;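 note: plate controls were untreated cells for no effect and reference antibiotic for full effect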
ugtP null kill: kills S. aureus RN4220 lacking UgtP | S. aureus RN4220 ugtP deletion, OD600 growth, 16 h | growth inhibition, % (no concentration beside the values) | 330,000 tested, 0.54% active; in the data active = growth inhibition above about 68%;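 note: plate controls were untreated wells for no effect and antibiotic for full effect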
* = called active by the depositor; ? = inconclusive; . = no result shown; + = active, no number. Sampled rows, rich in hits. Any-hit rate of the full collection: about 0.61%.

SMILES	Mtb hypoxia inh	Mtb bLac sens	Sa RN4220 lethal	ugtP null kill
CC1(C(=O)NN=Cc2ccc([N+](=O)[O-])o2)CC1(Br)Br (configuration not stated)	1	.	82	89*
Cc1cnnn1-c1ccc(C(=O)CCl)cc1	-83	-5	98*	98*
CCOc1ccc(S(=O)(=O)NN=C(C)c2ccc3c(c2)OCO3)cc1	13	.	0	8
Cc1sc(NC(=O)c2ccco2)c(C(c2ccccc2)N2CCC(C)CC2)c1C (configuration not stated)	-14	11	85	+
Cc1ccc(C(=O)OCC(=O)N2CCC(c3ccccc3)=N2)c(C)c1	-8	-3	4	0
O=C(O)c1cn(C2CC2)c2cc(N3CCN(S(=O)(=O)c4ccc5c(c4)OCCO5)CC3)c(F)cc2c1=O	.	93	99*	100*
Cc1ccsc1C=NNC(=O)c1ccc([N+](=O)[O-])cc1	-2	.	6	8
CC1CCN(c2nc(/C=C/c3ccccc3)nc3ccccc23)CC1	10	85	13	51
CCCCCCOc1ccc(CN2CCN(C)CC2)cc1	10	?	0	86*
CCc1ccc(/C=C/C(=O)C2C(=O)c3ccccc3C2=O)cc1	4	98	100*	97*
O=C(Nc1cccc(NC(=O)c2ccccc2)n1)c1ccccc1	7	-1	96*	31
CCCCN(C)S(=O)(=O)c1ccc(C(=O)Nc2nnc(-c3cccs3)o2)cc1	.	94	104*	97*
Cc1cc(C)cc(Oc2ccccc2C=NO)c1	.	.	-3	87*
Cc1ccc(CSC(Nc2ccc(F)cc2)=C(C#N)C#N)cc1	0	-3	97*	97*
COc1ccc(C=NNS(=O)(=O)c2ccc(Cl)cc2)cc1COc1ccccc1[N+](=O)[O-]	.	.	15	18
CC1=C(C(=O)Nc2ccccc2)C(c2ccc(C)cc2)N=C(Nc2nc3ccccc3o2)N1 (configuration not stated)	37*	.	30	-10
Oc1[nH]c2ccc(Br)cc2c1N=NC(=S)N1CCOCC1	39*	46	24	37
O=C(C(=O)c1cc(Br)ccc1O)c1cc(Br)ccc1O	8	.	100*	100*
Cc1ccc(-c2cc(-c3ccc(C)cc3)[n+](-c3ccccc3)c(-c3ccc(C)cc3)c2)cc1	.	100	101*	100*
COC(=O)c1ccccc1NC(=O)c1ccccc1OC	.	96	6	-1
Cc1ccc(-c2nnc(SCC#CCOC(=O)c3cccs3)o2)cc1	16	100	11	7
O=C(Oc1ccc(Cl)c2cccnc12)c1ccco1	13	100	91*	5
Cc1ccc(Oc2ccccc2/C=N/O)cc1	.	-3	.	.
COc1ccc(/C=C2\SC(=S)N(NS(=O)(=O)c3ccccc3)C2=O)c(OC)c1	5	-2	69	91*
COc1ccc(-c2csc(NC(=O)c3ccccc3F)n2)cc1	17	6	-7	15
SMILES	Mtb hypoxia inh	Mtb bLac sens	Sa RN4220 lethal	ugtP null kill
Cc1ccc(-n2ncc3c(SCc4cccc(C)c4)ncnc32)cc1	3	1	-1	79
O=C(NN=Cc1cc(O)ccc1[N+](=O)[O-])c1ccc2c(c1)OCCO2	0	.	9	15
CC(=O)Nc1ccc2nc(NC(=O)c3ccc([N+](=O)[O-])o3)sc2c1	14	44	18	98*
COc1ccc(-c2oc(=O)c3cc(OC)c(OC)cc3c2C=Cc2ccc(OC(C)=O)cc2)cc1	9	.	5	-1
C#CCOCCOCCOCCNc1nc(N2CCN(C(=O)C(CCCCN)n3cc(CC(C)O)nn3)CC2)nc(N2CCN(C(=O)C(C(C)CC)n3cc(CCCN=C(N)N)nn3)CC2)n1 (configuration not stated)	17	.	8	2
Cc1ccc(NCC(=O)NN=Cc2cccc(Br)c2)cc1	-13	.	-6	-14
COc1cc(/C=C2\SC(=S)NC2=O)ccc1OS(=O)(=O)c1ccccc1	.	40	.	.
Cc1ccccc1C=NNC(=O)c1cccnc1	15	.	4	2
O=C(NCC1CC1)C1(C(F)(F)F)CC(=CCc2ccccc2)CCCO1 (configuration not stated)	15	.	12	2
Cc1ccc2c(c1)n([O-])c1c([n+]2=O)CCCC1	.	-10	-1	11
O=C(Nc1nnc(-c2ccco2)o1)c1ccc(Cl)s1	-2	93	18	2
CCNC(=S)NNC(=O)c1cc(-c2ccc(OC)cc2)nc2ccccc12	9	57	5	1
CN(C)S(=O)(=O)c1ccc(C(=O)OCC(=O)Nc2ccc3c(c2)OCO3)cc1	21*	3	5	5
CC1C(=O)OC2C1CC[C@@]1(C)C(=O)C=C[C@@](C)(O)C21 (some centres not stated)	1	.	3	-2
